{"source": "ChEMBL document CHEMBL3433997", "about": "“St. Jude Leishmania screening dataset” (2016)", "format_in_all_cases": "functional", "key": {"[1]": {"biological_target": "Solute carrier family 2, facilitated glucose transporter member 1 (Homo sapiens) (UniProt P11166)", "sequence (P11166 whole entry)": "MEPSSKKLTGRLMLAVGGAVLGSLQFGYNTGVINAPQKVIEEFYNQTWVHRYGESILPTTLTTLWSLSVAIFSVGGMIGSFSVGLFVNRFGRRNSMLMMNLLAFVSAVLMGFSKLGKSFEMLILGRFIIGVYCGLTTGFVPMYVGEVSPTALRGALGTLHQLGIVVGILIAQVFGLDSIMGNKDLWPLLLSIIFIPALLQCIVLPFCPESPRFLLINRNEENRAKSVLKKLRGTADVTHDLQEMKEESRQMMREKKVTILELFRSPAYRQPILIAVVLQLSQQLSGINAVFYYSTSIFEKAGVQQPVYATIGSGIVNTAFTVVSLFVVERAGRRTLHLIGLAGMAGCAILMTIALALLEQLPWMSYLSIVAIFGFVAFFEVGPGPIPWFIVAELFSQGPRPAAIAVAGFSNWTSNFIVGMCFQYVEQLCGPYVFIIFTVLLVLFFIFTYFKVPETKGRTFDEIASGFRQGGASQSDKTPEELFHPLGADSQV", "assay": "ST_JUDE_LEISH: Cytotoxicity at 2uM final concentration against transgenic Leishmania Mexicana promastigotes LmGLUT1 that are glucose transport deficient and complemented with the human glucose transporter GLUT1. Activity is measured by DNA content using SYBR green in vitro"}, "[2]": {"biological_target": "Hexose transporter 1 (Plasmodium falciparum) (UniProt O97467)", "assay": "ST_JUDE_LEISH: Cytotoxicity at 2uM final concentration against transgenic Leishmania Mexicana promastigotes LmPfHT that are glucose transport deficient and complemented with the Plasmodium falciparum hexose transporter. Activity is measured by DNA content using SYBR green in vitro"}, "[3]": {"biological_target": "Glucose transporter (Leishmania mexicana) (UniProt O61059)", "assay": "ST_JUDE_LEISH: Cytotoxicity at 2uM final concentration against transgenic Leishmania Mexicana promastigotes LmGT2 that are glucose transport deficient and complemented with the L. Mexicana glucose transporter 2. Activity is measured by DNA content using SYBR green in vitro"}}}
{"smiles": "O=C(Nc1ccc2c(c1)OCO2)c1cc(-c2cccnc2)nc2ccc(Cl)cc12", "values": [{"measurement": "inhibition", "setting": "[1]", "value": 3.49, "unit": "%"}, {"measurement": "inhibition", "setting": "[2]", "value": 0.67, "unit": "%"}, {"measurement": "inhibition", "setting": "[3]", "value": -0.92, "unit": "%"}]}
{"smiles": "c1ccc(CNCCn2c(-c3ccc4c(c3)CCO4)nc3c(N4CCCC4)cccc32)cc1", "values": [{"measurement": "inhibition", "setting": "[1]", "value": 11.7, "unit": "%"}, {"measurement": "inhibition", "setting": "[2]", "value": 8.74, "unit": "%"}, {"measurement": "inhibition", "setting": "[3]", "value": 6.86, "unit": "%"}]}
{"smiles": "Cc1cc(N[C@@H](Cc2ccccc2)C(=O)NCCOc2ccccc2)nc(Nc2ccccc2)n1", "values": [{"measurement": "inhibition", "setting": "[1]", "value": 6.08, "unit": "%"}, {"measurement": "inhibition", "setting": "[2]", "value": 6.54, "unit": "%"}, {"measurement": "inhibition", "setting": "[3]", "value": 2.62, "unit": "%"}]}
{"smiles": "Fc1ccc2[nH]c(-c3cccc(-c4ccc(CNCc5ccccc5)cc4)c3)nc2c1", "values": [{"measurement": "inhibition", "setting": "[1]", "value": 7.37, "unit": "%"}, {"measurement": "inhibition", "setting": "[2]", "value": 9.95, "unit": "%"}, {"measurement": "inhibition", "setting": "[3]", "value": 4.2, "unit": "%"}]}
{"smiles": "Nc1nc2c(c(=O)[nH]1)CN(S(=O)(=O)c1ccc(C(=O)N[C@@H](CCC(=O)O)C(=O)O)cc1)CC2", "values": [{"measurement": "inhibition", "setting": "[1]", "value": -3.01, "unit": "%"}, {"measurement": "inhibition", "setting": "[2]", "value": -2.13, "unit": "%"}, {"measurement": "inhibition", "setting": "[3]", "value": -1.12, "unit": "%"}]}
{"smiles": "Cc1ccc(S(=O)(=O)N(C)c2ccccc2C(=O)Nc2ccccc2Oc2ccccc2)cc1", "values": [{"measurement": "inhibition", "setting": "[1]", "value": -0.78, "unit": "%"}, {"measurement": "inhibition", "setting": "[2]", "value": -0.51, "unit": "%"}, {"measurement": "inhibition", "setting": "[3]", "value": -3.37, "unit": "%"}]}
{"smiles": "Cc1cc(CN2CC[C@H](NC(=O)c3ccc(Cl)c(Cl)c3)C2)ccc1OC1CCN(Cc2ccccc2)CC1", "values": [{"measurement": "inhibition", "setting": "[1]", "value": 11, "unit": "%"}, {"measurement": "inhibition", "setting": "[2]", "value": 8.06, "unit": "%"}, {"measurement": "inhibition", "setting": "[3]", "value": 8.04, "unit": "%"}]}
{"smiles": "Cc1cccc2nc(-c3ccc(-c4ccc(CN5CCC(CO)CC5)cc4)s3)[nH]c12", "values": [{"measurement": "inhibition", "setting": "[1]", "value": 3.72, "unit": "%"}, {"measurement": "inhibition", "setting": "[2]", "value": 2.43, "unit": "%"}, {"measurement": "inhibition", "setting": "[3]", "value": 0.87, "unit": "%"}]}
{"smiles": "CN1CCN(Cc2ccc(-c3ccc4c(Nc5ccc(Oc6ccccn6)cc5)ccnc4c3)o2)CC1", "values": [{"measurement": "inhibition", "setting": "[1]", "value": -0.46, "unit": "%"}, {"measurement": "inhibition", "setting": "[2]", "value": 0.11, "unit": "%"}, {"measurement": "inhibition", "setting": "[3]", "value": -1.97, "unit": "%"}]}
